Assay results as given in PubChem BioAssay (Tox21).
Inconclusive results are not listed. A call without a number means that no potency is given here. Unmarked numbers belong to inactive results. Activity calls are given as the source filed them. Unless noted, the call rests on the fitted dose curve; in most records, active means well fitted curve in the direction sought with a large enough effect in the repeat runs; inconclusive means weak or mixed curves; inactive means no such curve, though single readings can be large; an effect the other way counts as inactive or inconclusive.

Experiments:
[1] = qHTS assay to identify small molecule agonists of the vitamin D receptor (VDR) signaling pathway - cell viability counter screen (AID 743224); further: series mostly up to about 63 µM; nearly all actives have a fitted effect of over 50% in size
Method in brief: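 In parallel with the bla FRET readout, cytotoxicity toward VDR-bla cells after 16 h compound exposure was assessed by CellTiter-Glo, with luminescence recorded after a 30 min room-temperature incubation.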

[2] = qHTS assay to identify small molecule antagonists of the vitamin D receptor (VDR) signaling pathway - cell viability counter screen (AID 743225); further: nearly all actives have a fitted effect of over 50% in size
Method in brief: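 Viability counter screen run in the same wells as the beta-lactamase reporter assay: HEK 293T VDR-UAS-bla cells, 16 h compound exposure at 37C with 3 nM (final) 1-alpha,25-dihydroxyvitamin D3. CellTiter-Glo luminescence, 30 min, room temperature.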

[3] = qHTS assay to identify small molecule agonists of the NFkB signaling pathway - cell viability counter screen (AID 1159515; calls by dose curve; further: series mostly up to about 61 µM; nearly all actives have a fitted effect of over 55% in size)
Method in brief: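 Plate 2,000 NFkB-bla ME-180 cells/well; incubate overnight. Add compounds, 5 hr at 37 C. Add FRET substrate, 1.5 hr RT. Add CellTiter-Glo, 30 min RT; read luminescence.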

[4] = qHTS assay to identify small molecule agonists of the endoplasmic reticulum stress response signaling pathway (AID 1159516; active means well fitted activation curve with a large enough effect in the signal ratio in the repeat runs, not every such curve was filed as active; the % refers to the signal ratio)
Method in brief: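 Beta-lactamase expression from the ER stress response element in HeLa reporter cells is quantified with the LiveBLAzer B/G FRET substrate, read at 405 nm excitation after 2 hr at room temperature, following 5 hr compound treatment at 37 C.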

[5] = qHTS assay to identify small molecule agonists of the endoplasmic reticulum stress response signaling pathway - cell viability counter screen (AID 1159517; calls by dose curve; further: series mostly up to about 61 µM; nearly all actives have a fitted effect of over 50% in size)
Method in brief: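 After overnight attachment, ESRE-bla HeLa cells were treated with Tox21 library compounds for 5 hr. CellTiter-Glo luminescence, read 30 min post-addition at room temperature, reported viability.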

[6] = qHTS assay to identify small molecule antagonists of the retinoid-related orphan receptor gamma (ROR-gamma) signaling pathway - cell viability counter screen (AID 1159520); further: nearly all actives have a fitted effect of over 50% in size
Method in brief: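 Cytotoxicity was read from cellular ATP (CellTiter-Glo luminescence) after 16 hr at 37 C with 1 uM doxycycline induction. The inducer was added 2 hr after compound transfer to Tet-on ROR gamma CHO cells.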

[7] = molecular target: Nuclear receptor ROR-gamma (Homo sapiens) (UniProt P51449); test: qHTS assay to identify small molecule antagonists of the retinoid-related orphan receptor gamma (ROR-gamma) signaling pathway (AID 1159521)
Method in brief: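 Luminescence readout (ONE-Glo, 30 min RT) after 16 h doxycycline induction; loss of signal scored as antagonism. CHO cells with TET-inducible RORγ and RORE-LUC reporter; compounds added 2 h before 1 uM final doxycycline.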

[8] = qHTS assay to identify small molecule agonists of the AP-1 signaling pathway - cell viability counter screen (AID 1159525; calls by dose curve; further: nearly all actives have a fitted effect of over 55% in size)
Method in brief: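 Intracellular ATP by Cell Titer Glo luminescence (30 min, RT) in the same ME-180 AP-1-bla wells after the 5 h compound exposure at 37 °C. Normalised to tetra n-octyl ammonium bromide and DMSO controls.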

[9] = qHTS assay to identify small molecule agonists of the AP-1 signaling pathway (AID 1159526; calls by dose curve; further: potency means the concentration at half of the fitted maximal effect)
[10] = molecular target: Retinoic acid receptor RXR-alpha (Homo sapiens) (UniProt P19793); test: qHTS assay to identify small molecule agonists of the RXR signaling pathway (AID 1159527; calls by dose curve; further: nearly all actives have a fitted effect of over 35% in size; further: potency means the concentration at half of the fitted maximal effect)
Method in brief: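 Agonist mode; 9-cis retinoic acid positive control. HEK 293T UAS-bla reporter cells, 2% charcoal-stripped FBS, 16 hr compound exposure at 37 C/5% CO2. LiveBLAzer B/G FRET substrate 2 hr RT; ex 405, em 460/530 nm.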

[11] = qHTS assay to identify small molecule agonists of the RXR signaling pathway - cell viability counter screen (AID 1159529)
Method in brief: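 Luminescence from CellTiter-Glo (30 min, RT) measured viability in the same wells as the beta-lactamase reporter readout. Cells: GeneBLAzer RXR-alpha HEK 293T, 2% charcoal-stripped FBS. Compound exposure 16 hr, 37 C.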

[12] = qHTS assay to identify small molecule antagonists of the retinoid acid receptor (RAR) signaling pathway - cell viability counter screen (AID 1159551); further: nearly all actives have a fitted effect of over 35% in size
Method in brief: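 Viability of C3RL4 cells is quantified from ATP by luminescence after 6 h treatment at 37 C with compounds and 1 uM retinol.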

[13] = qHTS assay to identify small molecule antagonists of the retinoic acid receptor (RAR) signaling pathway (AID 1159552; further: nearly all actives have a fitted effect of over 50% in size)
Method in brief: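 Luminescence from a RARE luciferase reporter in C3RL4 cells served as read-out. Cells received compounds together with 1 uM final retinol and incubated 6 hr at 37 C before detection reagent was added for 30 min at room temperature.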

[14] = qHTS assay to identify small molecule agonists of the retinoic acid receptor (RAR) signaling pathway (AID 1159553)
Method in brief: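 Compounds dissolved in DMSO were pinned onto C3RL4 cells seeded the previous day, and plates were held 6 hr at 37 C. RARE-driven luciferase output was then read by luminescence.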

[15] = qHTS assay to identify small molecule antagonists of the estrogen related receptor (ERR) signaling pathway from Tox21 library - cell viability counter screen (AID 1224834); further: nearly all actives have a fitted effect of over 30% in size
Method in brief: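 In this quantitative HTS format, ERR cells receive compounds in DMSO and are incubated for 17.5 h at 37 C. Live-cell protease activity is then detected with CellTiter-Fluor.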

[16] = molecular target: Luciferin 4-monooxygenase (Photinus pyralis) (UniProt P08659); test: qHTS assay to identify small molecule inhibitors of firefly luciferase (AID 1224835); further: series mostly up to about 120 µM; nearly all actives have a fitted effect of over 25% in size
Method in brief: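 Inhibition of purified Photinus luciferase is measured by luminescence. Substrate levels (D-luciferin, ATP) sit at their KM values. Each compound is tested in a concentration series.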

[17] = qHTS assay to identify small molecule agonists of the constitutive androstane receptor (CAR) signaling pathway - cell viability counter screen (AID 1224836); further: series mostly up to about 92 µM; nearly all actives have a fitted effect of over 45% in size
Method in brief: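 Viability read-out: CellTiter-Fluor fluorescence after 23 h compound exposure at 37 C/5% CO2 in double-stable HepG2-CYP2B6-hCAR cells, with PK11195 present at 0.75 uM final; compounds tested in 15-point titration.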

[18] = qHTS assay to identify small molecule antagonists of the constitutive androstane receptor (CAR) signaling pathway - cell viability counter screen (AID 1224837); further: series mostly up to about 92 µM; nearly all actives have a fitted effect of over 45% in size
Method in brief: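 In quantitative HTS format, compounds at 15 concentrations were applied to HepG2 cells double-transfected with hCAR and CYP2B6-2.2kb under 50 nM CITCO stimulation; live-cell protease activity was read after 23 hr via CellTiter-Fluor.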

[19] = molecular target: Nuclear receptor subfamily 1 group I member 3 (Homo sapiens) (UniProt Q14994); test: qHTS assay to identify small molecule agonists of the constitutive androstane receptor (CAR) signaling pathway (AID 1224839);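 further: HepG2 cells stably carrying human CAR and a CYP2B6 luciferase reporter; series mostly up to about 92 µM; nearly all actives have a fitted effect of over 15% in size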
Method in brief: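 Luminescence read-out (ONE-Glo, 30 min, room temperature) from double-stable HepG2-CYP2B6-hCAR cells exposed 24 h to 15-point compound series in presence of 0.75 uM PK11195 final.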

Retinoic acid receptor RXR-alpha (Homo sapiens), sequence (P19793 whole entry, looked up): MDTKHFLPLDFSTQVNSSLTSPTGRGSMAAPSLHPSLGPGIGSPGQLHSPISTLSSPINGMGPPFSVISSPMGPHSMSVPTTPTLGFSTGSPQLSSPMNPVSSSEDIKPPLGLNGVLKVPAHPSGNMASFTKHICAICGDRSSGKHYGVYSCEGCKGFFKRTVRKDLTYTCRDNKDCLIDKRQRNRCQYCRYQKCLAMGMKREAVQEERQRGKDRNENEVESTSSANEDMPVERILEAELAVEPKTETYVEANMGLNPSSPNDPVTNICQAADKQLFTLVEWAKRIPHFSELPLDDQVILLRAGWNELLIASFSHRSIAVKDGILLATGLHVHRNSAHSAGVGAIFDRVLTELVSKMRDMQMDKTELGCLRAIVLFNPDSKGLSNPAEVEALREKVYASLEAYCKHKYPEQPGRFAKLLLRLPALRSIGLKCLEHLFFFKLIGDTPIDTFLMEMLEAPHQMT
Luciferin 4-monooxygenase (Photinus pyralis), sequence (P08659 whole entry, looked up): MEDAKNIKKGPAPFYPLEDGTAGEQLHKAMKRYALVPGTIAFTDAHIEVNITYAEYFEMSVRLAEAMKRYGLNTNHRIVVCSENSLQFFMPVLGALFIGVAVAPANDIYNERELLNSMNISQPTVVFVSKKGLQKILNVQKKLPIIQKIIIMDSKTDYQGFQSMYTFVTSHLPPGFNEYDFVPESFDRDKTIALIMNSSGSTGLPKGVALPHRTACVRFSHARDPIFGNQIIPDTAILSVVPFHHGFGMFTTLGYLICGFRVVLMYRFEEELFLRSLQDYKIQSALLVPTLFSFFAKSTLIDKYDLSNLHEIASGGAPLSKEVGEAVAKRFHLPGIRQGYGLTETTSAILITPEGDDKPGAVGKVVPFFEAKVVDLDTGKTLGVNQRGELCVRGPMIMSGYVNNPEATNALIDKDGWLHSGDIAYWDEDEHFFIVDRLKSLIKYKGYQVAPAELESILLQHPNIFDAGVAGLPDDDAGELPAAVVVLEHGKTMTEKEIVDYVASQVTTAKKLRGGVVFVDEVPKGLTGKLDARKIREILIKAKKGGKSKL
Nuclear receptor subfamily 1 group I member 3 (Homo sapiens), sequence (Q14994 whole entry, looked up): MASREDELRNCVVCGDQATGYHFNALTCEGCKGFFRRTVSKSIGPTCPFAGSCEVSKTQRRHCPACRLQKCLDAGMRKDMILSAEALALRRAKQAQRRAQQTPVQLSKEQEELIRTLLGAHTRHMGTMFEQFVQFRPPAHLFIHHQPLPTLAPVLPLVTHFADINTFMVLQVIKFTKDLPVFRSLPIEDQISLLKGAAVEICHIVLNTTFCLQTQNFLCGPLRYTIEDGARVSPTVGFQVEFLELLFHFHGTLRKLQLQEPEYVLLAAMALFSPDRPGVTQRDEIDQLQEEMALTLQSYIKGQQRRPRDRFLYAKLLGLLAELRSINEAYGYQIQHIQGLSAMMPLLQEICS

CC(C)=CCC/C(C)=C\C#N
outcome [1]: inactive | outcome [2]: inactive | outcome [3]: inactive | Potency [4]: inactive | outcome [5]: inactive | outcome [6]: inactive | outcome [7]: inactive | outcome [8]: inactive | Potency [9]: inactive | Potency [10]: inactive | Potency [11]: inactive | outcome [12]: inactive | outcome [13]: inactive | Potency [14]: inactive | outcome [15]: inactive | Potency [16]: inactive | outcome [17]: inactive | outcome [18]: inactive | Potency [19]: inactive

C/C=C/C(=O)CCCC
outcome [2]: inactive | outcome [3]: inactive | Potency [4]: inactive | outcome [5]: inactive | outcome [6]: inactive | outcome [7]: inactive | outcome [8]: inactive | Potency [9]: inactive | Potency [10]: inactive | Potency [11]: inactive | outcome [12]: inactive | outcome [13]: inactive | Potency [14]: inactive | outcome [15]: inactive | Potency [16]: inactive | outcome [17]: inactive | outcome [18]: inactive | Potency [19]: inactive

CCCCCCCCCCCCCCCC/C=C/C1CC(=O)OC1=O (centres undefined)
outcome [1]: inactive | outcome [2]: inactive | outcome [3]: inactive | Potency [4]: inactive | outcome [5]: inactive | outcome [6]: inactive | outcome [7]: inactive | outcome [8]: inactive | Potency [9]: 16.9 µM (active) | Potency [10]: inactive | Potency [11]: inactive | outcome [12]: inactive | outcome [13]: inactive | Potency [14]: inactive | outcome [15]: inactive | Potency [16]: inactive | outcome [17]: inactive | outcome [18]: inactive

CCOc1ccccc1OCCN[C@H](C)Cc1ccc(OC)c(S(N)(=O)=O)c1
outcome [1]: inactive | outcome [2]: inactive | outcome [3]: inactive | Potency [4]: inactive | outcome [5]: inactive | outcome [6]: inactive | outcome [7]: inactive | outcome [8]: inactive | Potency [9]: inactive | Potency [10]: inactive | Potency [11]: inactive | outcome [12]: inactive | outcome [13]: inactive | Potency [14]: inactive | outcome [15]: inactive | Potency [16]: inactive | outcome [17]: inactive | outcome [18]: inactive | Potency [19]: inactive

CC(C)c1cc(C(C)C)cc(C(C)C)c1
outcome [1]: inactive | outcome [2]: inactive | outcome [3]: inactive | Potency [4]: inactive | outcome [5]: inactive | outcome [6]: inactive | outcome [7]: inactive | outcome [8]: inactive | Potency [9]: inactive | Potency [10]: 15.5 µM (active) | Potency [11]: inactive | outcome [12]: inactive | outcome [13]: inactive | Potency [14]: inactive | outcome [15]: inactive | Potency [16]: inactive | outcome [17]: inactive | outcome [18]: inactive

CN(C)c1ccncc1
outcome [1]: inactive | outcome [2]: inactive | outcome [3]: inactive | Potency [4]: inactive | outcome [5]: inactive | outcome [6]: inactive | outcome [7]: inactive | outcome [8]: inactive | Potency [9]: inactive | Potency [10]: inactive | Potency [11]: inactive | outcome [12]: inactive | outcome [13]: inactive | Potency [14]: inactive | outcome [15]: inactive | Potency [16]: inactive | outcome [17]: inactive | outcome [18]: inactive | Potency [19]: inactive

Cc1ccc(N)nc1
outcome [1]: inactive | outcome [2]: inactive | outcome [3]: inactive | Potency [4]: inactive | outcome [5]: inactive | outcome [6]: inactive | outcome [7]: inactive | outcome [8]: inactive | Potency [9]: inactive | Potency [10]: inactive | Potency [11]: inactive | outcome [12]: inactive | outcome [13]: inactive | Potency [14]: inactive | outcome [15]: inactive | Potency [16]: inactive | outcome [17]: inactive | outcome [18]: inactive
